Measured values as given in publication PMC5540273 (PLoS ONE, 2017).

Test system: LATS2
Conditions: concentration: 1 μM, replicates: in singlicate; n = 1
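Note: KINOMEscan kinase panel screen.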

Row | Structure (SMILES) | %Inh
1 | Cc1c(Cn2c3ccccc3n3c(=O)cc(N4CCOCC4)nc23)cccc1C(F)(F)F [GSK2306394] | 0%
2 | Fc1ccc(-c2nc[nH]c2-c2ccncc2)cc1 [SB-217360] | 0%
3 | COc1cccc(CNC(=O)NC2CCN(c3ccnc(Nc4ccc(F)cc4)n3)C2)c1 (centres unmarked) [GSK1379723] | 0%
4 | Cc1ccccc1-c1cc(-c2c[nH]nc2-c2ccccn2)ccn1 [GW680061] | 0%
5 | COC(=O)C(NC(=O)NC1CCN(c2ccnc(Nc3ccc(F)cc3)n2)C1)c1ccccc1 (centres unmarked) [GSK1379712] | 5%
6 | O=C1NC(=O)C(c2ccc(Cl)cc2)=C1Nc1ccc(O)cc1 [SB-340867] | 0%
7 | COc1cc2ncnc(Nc3cccc(Br)c3)c2cc1OC.Cl [GI230329] | 0%
8 | COC(=O)c1cccc(NC(=O)NC2CCN(c3ccnc(Nc4ccc(F)cc4)n3)C2)c1 (centres unmarked) [GSK1379725] | 0%
9 | COc1ccc2cc(-c3nc(-c4ccccc4C(C)C)[nH]c3-c3ccncc3)ccc2c1 [SB-660566] | 0%
10 | CC(=O)c1c(C)c2cnc(Nc3ccc(N4CCNCC4)cn3)nc2n(C2CCCC2)c1=O | 26%
11 | CCc1ccc(-c2ccc3c(c2)-c2n[nH]cc2S(=O)(=O)N3C)cc1 | 0%
12 | CC(=O)c1c(C)c2cnc(Nc3ccn(C)n3)nc2n(C2CCCC2)c1=O | 4%
13 | CC(C)c1cc(-c2ccc3c(N)n[nH]c3c2)nc(N)n1 [GSK2250882] | 0%
14 | COc1ccc(Nc2nccc(N3CCC(NC(=O)C(C)c4ccc(Cl)cc4)CC3)n2)cc1 (centres unmarked) [GSK1379812] | 100%
15 | Cc1ccc(NC(=O)c2ccc(Cl)cc2)cc1-c1ccc(C(=O)Nc2ccncc2)cc1 [GSK1398467] | 0%
16 | Cl.Cl.Cl.N#Cc1ccc(CCNc2nccc(-c3cccc(CN4CCNCC4)c3)n2)cc1 [GSK2137462] | 36%
17 | CCCCc1nn2ncccc2c1-c1ccnc(NC2CC2)n1 [GW684374] | 0%
18 | COc1cccc(NC(=O)Nc2ccc(C)c(-c3ccc(C(=O)Nc4ccncc4)cc3)c2)c1 [GSK1398474] | 5%
19 | Cc1ccc(-c2nc(Nc3ccncc3)c3ccccc3n2)s1 [GSK189015] | 0%

Row | Structure (SMILES) | %Inh
20 | CS(=O)(=O)CCNCc1nc(-c2ccc3ncnc(Nc4ccc(OCc5ccccc5)c(Cl)c4)c3c2)cs1.Cl [GW582764] | 0%
21 | COC(=O)c1cccc(NC(=O)NC2CCN(c3ccnc(Nc4ccc(OC)cc4)n3)C2)c1 (centres unmarked) [GSK1379746] | 0%
22 | CC[C@@H]1CO[C@H](C(=O)Nc2ccccc2)CN1c1cc(-c2ccc3c(N)n[nH]c3c2)nc(NC)n1 [GSK2376236] | 0%
23 | CS(=O)(=O)Cc1ccc(Nc2nccc(-c3c(-c4cccc(NC(=O)C5CCCCC5)c4)nn4ncccc34)n2)cc1 [GSK350559] | 48%
24 | CSc1ccc(-c2nc3n(c2-c2ccncc2)CCC3)cc1 [SKF-105561] | 13%
25 | Cc1cnc(N)c(/C=C/c2cncc(C(=O)NCCc3ccc(Cl)cc3Cl)c2)c1.Cl [GSK190937] | 36%
26 | CNC(=O)c1ccc(C)c(-n2c(C)cc(OCc3ccc(F)cc3F)c(Br)c2=O)c1 | 0%
27 | CCn1c(-c2c(N)noc2C)nc2cnccc21 [SB-737856] | 0%
28 | O=c1cc(N2CCOCC2)nc2n(Cc3ccccc3F)ccn12 [GSK2297428] | 0%
29 | Fc1ccc(-c2nc3n(c2-c2ccncc2)CCS3)cc1 [GI98581] | 0%
30 | Fc1ccc(-c2nn3cccc(F)c3c2-c2ccncc2)cc1 [GW475620] | 0%
31 | COc1ccc(CSc2nnc(-c3ccc4nccn4c3)o2)cc1C(F)(F)F | 23%
32 | CC(C)c1ccc(O)cc1Nc1ccnc2ccc(C(F)(F)F)cc12 [GW482059] | 0%
33 | Cc1ccc(NC(=O)Nc2ccccc2F)cc1-c1ccc(C(=O)Nc2ccncc2)cc1 [GSK1398477] | 2%
34 | Cc1ccc(NC(=O)Nc2ccc(Cl)cc2)cc1-c1ccc(C(=O)Nc2ccncc2)cc1 [GSK1398472] | 0%
35 | Cc1c(Cn2c(C)c(C)n3c(=O)cc(N4CCOCC4)nc23)cccc1C(F)(F)F [GSK2328680] | 1%
36 | O=C(Nc1n[nH]c2nc(-c3cccs3)c(Br)cc12)C1CC1 [SB-735297] | 3%
37 | Cc1cccc2c(-c3ccncn3)c(-c3ccc(F)cc3)nn12 [GW515532] | 11%

Test system: LCK
Conditions: concentration: 1 μM, replicates: in singlicate; n = 1

Row | Structure (SMILES) | %Inh
38 | Cc1c(Cn2c3ccccc3n3c(=O)cc(N4CCOCC4)nc23)cccc1C(F)(F)F [GSK2306394] | 11%
39 | Fc1ccc(-c2nc[nH]c2-c2ccncc2)cc1 [SB-217360] | 25%
40 | COc1cccc(CNC(=O)NC2CCN(c3ccnc(Nc4ccc(F)cc4)n3)C2)c1 (centres unmarked) [GSK1379723] | 11%
41 | Cc1ccccc1-c1cc(-c2c[nH]nc2-c2ccccn2)ccn1 [GW680061] | 5%
42 | COC(=O)C(NC(=O)NC1CCN(c2ccnc(Nc3ccc(F)cc3)n2)C1)c1ccccc1 (centres unmarked) [GSK1379712] | 18%
43 | O=C1NC(=O)C(c2ccc(Cl)cc2)=C1Nc1ccc(O)cc1 [SB-340867] | 5%
44 | COc1cc2ncnc(Nc3cccc(Br)c3)c2cc1OC.Cl [GI230329] | 66%
45 | COC(=O)c1cccc(NC(=O)NC2CCN(c3ccnc(Nc4ccc(F)cc4)n3)C2)c1 (centres unmarked) [GSK1379725] | 0%
46 | COc1ccc2cc(-c3nc(-c4ccccc4C(C)C)[nH]c3-c3ccncc3)ccc2c1 [SB-660566] | 11%
47 | CC(=O)c1c(C)c2cnc(Nc3ccc(N4CCNCC4)cn3)nc2n(C2CCCC2)c1=O | 0%
48 | CCc1ccc(-c2ccc3c(c2)-c2n[nH]cc2S(=O)(=O)N3C)cc1 | 4%
49 | CC(=O)c1c(C)c2cnc(Nc3ccn(C)n3)nc2n(C2CCCC2)c1=O | 8%
50 | CC(C)c1cc(-c2ccc3c(N)n[nH]c3c2)nc(N)n1 [GSK2250882] | 9%
51 | COc1ccc(Nc2nccc(N3CCC(NC(=O)C(C)c4ccc(Cl)cc4)CC3)n2)cc1 (centres unmarked) [GSK1379812] | 38%
52 | Cc1ccc(NC(=O)c2ccc(Cl)cc2)cc1-c1ccc(C(=O)Nc2ccncc2)cc1 [GSK1398467] | 68%
53 | Cl.Cl.Cl.N#Cc1ccc(CCNc2nccc(-c3cccc(CN4CCNCC4)c3)n2)cc1 [GSK2137462] | 12%
54 | CCCCc1nn2ncccc2c1-c1ccnc(NC2CC2)n1 [GW684374] | 17%
55 | COc1cccc(NC(=O)Nc2ccc(C)c(-c3ccc(C(=O)Nc4ccncc4)cc3)c2)c1 [GSK1398474] | 43%
56 | Cc1ccc(-c2nc(Nc3ccncc3)c3ccccc3n2)s1 [GSK189015] | 7%

Row | Structure (SMILES) | %Inh
57 | CS(=O)(=O)CCNCc1nc(-c2ccc3ncnc(Nc4ccc(OCc5ccccc5)c(Cl)c4)c3c2)cs1.Cl [GW582764] | 17%
58 | COC(=O)c1cccc(NC(=O)NC2CCN(c3ccnc(Nc4ccc(OC)cc4)n3)C2)c1 (centres unmarked) [GSK1379746] | 11%
59 | CC[C@@H]1CO[C@H](C(=O)Nc2ccccc2)CN1c1cc(-c2ccc3c(N)n[nH]c3c2)nc(NC)n1 [GSK2376236] | 30%
60 | CS(=O)(=O)Cc1ccc(Nc2nccc(-c3c(-c4cccc(NC(=O)C5CCCCC5)c4)nn4ncccc34)n2)cc1 [GSK350559] | 23%
61 | CSc1ccc(-c2nc3n(c2-c2ccncc2)CCC3)cc1 [SKF-105561] | 0%
62 | Cc1cnc(N)c(/C=C/c2cncc(C(=O)NCCc3ccc(Cl)cc3Cl)c2)c1.Cl [GSK190937] | 7%
63 | CNC(=O)c1ccc(C)c(-n2c(C)cc(OCc3ccc(F)cc3F)c(Br)c2=O)c1 | 1%
64 | CCn1c(-c2c(N)noc2C)nc2cnccc21 [SB-737856] | 10%
65 | O=c1cc(N2CCOCC2)nc2n(Cc3ccccc3F)ccn12 [GSK2297428] | 28%
66 | Fc1ccc(-c2nc3n(c2-c2ccncc2)CCS3)cc1 [GI98581] | 26%
67 | Fc1ccc(-c2nn3cccc(F)c3c2-c2ccncc2)cc1 [GW475620] | 18%
68 | COc1ccc(CSc2nnc(-c3ccc4nccn4c3)o2)cc1C(F)(F)F | 4%
69 | CC(C)c1ccc(O)cc1Nc1ccnc2ccc(C(F)(F)F)cc12 [GW482059] | 22%
70 | Cc1ccc(NC(=O)Nc2ccccc2F)cc1-c1ccc(C(=O)Nc2ccncc2)cc1 [GSK1398477] | 68%
71 | Cc1ccc(NC(=O)Nc2ccc(Cl)cc2)cc1-c1ccc(C(=O)Nc2ccncc2)cc1 [GSK1398472] | 60%
72 | Cc1c(Cn2c(C)c(C)n3c(=O)cc(N4CCOCC4)nc23)cccc1C(F)(F)F [GSK2328680] | 18%
73 | O=C(Nc1n[nH]c2nc(-c3cccs3)c(Br)cc12)C1CC1 [SB-735297] | 16%
74 | Cc1cccc2c(-c3ccncn3)c(-c3ccc(F)cc3)nn12 [GW515532] | 17%
